# This is part of a sample that, as a whole, favours compounds with a hit. Of some 83,000 tested, about 20% had one in any assay.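 Activity criterion: percent growth below 10, measured after cells in 96-well plates were exposed to a single compound concentration for 48 hours.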 A number with no mark means an inactive call. Calls of active or inactive are those of the source.
# Key:
# Assay in all cases: NCI-60 one-dose screen, 48 h (100 = growth as untreated, 0 = no growth, -100 = all killed)
# Settings in all cases: 10 µM unless noted
# SR leukemia = system: SR leukemia
# RPMI-8226 leukemia = system: RPMI-8226 leukemia
# OVCAR-8 ovarian = system: OVCAR-8 ovarian
# OVCAR-5 ovarian = system: OVCAR-5 ovarian
# OVCAR-4 ovarian = system: OVCAR-4 ovarian
# SK-OV-3 ovarian = system: SK-OV-3 ovarian
# IGROV1 ovarian = system: IGROV1 ovarian
# OVCAR-3 ovarian = system: OVCAR-3 ovarian
# HS 578T breast = system: HS 578T breast
# NCI/ADR-RES ovarian = system: NCI/ADR-RES ovarian
Compound,growth (SR leukemia),growth (RPMI-8226 leukemia),growth (OVCAR-8 ovarian),growth (OVCAR-5 ovarian),growth (OVCAR-4 ovarian),growth (SK-OV-3 ovarian),growth (IGROV1 ovarian),growth (OVCAR-3 ovarian),growth (HS 578T breast) [%],growth (NCI/ADR-RES ovarian)
Cc1ccn2c(-c3csc(Nc4cccc(O)c4)n3)c(C)nc2c1,-24.8% (active),-4.74% (active),40.1%,38.5%,36.7%,-25.2% (active),14.1%,-14% (active),19.2,14.4%
O=C(NCc1cccc(C(F)(F)F)c1)[C@H](CCC(=O)N1CCN(C2CCCCC2)CC1)N1C(=O)[C@@H](N2C(=O)OC[C@@H]2c2ccccc2)[C@H]1/C(Cl)=C/c1ccccc1,-36.3% (active),14.1%,64.3%,87%,51.6%,56%,36.8%,47.6%,50,35.7%
CS(=O)(CCCCN=C=S)=NC(=O)c1c(F)c(F)c(F)c(F)c1F (stereo not given),23.1%,-3.75% (active),97.3%,100%,112%,97.3%,106%,102%,88.7,103%
O=C(CN1CCN(c2cc3c(cc2F)c(=O)c(C(=O)O)cn3C2CC2)CC1)Nc1cc(=O)[nH]c(=O)[nH]1,102%,108%,101%,96.4%,113%,110%,96.4%,113%,95.6,102%
Cn1c(=O)c2c(ncn2CC[N+](C)(C)C)n(C)c1=O,94.7%,104%,105%,105%,105%,99.4%,102%,105%,110,102%
CC1=NNC(=O)C1C (stereo not given),121%,73.1%,83.3%,122%,128%,101%,106%,109%,90.8,105%
Nc1cccc(NC(=O)C(=O)Nc2cccc(N)c2)c1,115%,88.1%,94.8%,94.5%,126%,117%,75.7%,101%,89.8,93.1%
C=C(C[n+]1ccccc1)[C@@H]1CC[C@]2(C(=O)OC)CC[C@]3(C)[C@H](CC[C@@H]4[C@@]5(C)CC[C@H](O)C(C)(C)[C@@H]5CC[C@]43C)[C@@H]12,108%,91.1%,102%,102%,99.7%,95%,98%,108%,101,103%
COc1cccc(-c2nc3sccn3c2-c2ccnc(NCCCNS(=O)(=O)c3ccc(Cl)cc3)c2)c1,50%,9.05% (active),31.1%,90.6%,43.1%,75.3%,42%,51.3%,65.3,26.9%
COc1ccc(-c2c(C)noc2-c2ccc(O)cc2O)cc1,31.1%,50.7%,99.9%,112%,76.4%,94.1%,87%,80.5%,106,94.6%
O=c1cc(-c2ccccc2)[nH]c2ccccc12,22.8%,22.4%,35%,50.6%,64.5%,37.5%,-7.72% (active),-37.8% (active),25.9,-2.1% (active)
Cc1cc(=O)oc2cc(Oc3nc(-c4ccc(Cl)cc4)cn4c(-c5ccc(Cl)cc5)cnc34)ccc12,50.9%,93.7%,92.5%,94.6%,85.6%,103%,97.6%,107%,87.8,78.8%
COc1cnc2c(c1)C(=O)c1c-2n(CCCN2CCNCC2)c(=O)c2cc([N+](=O)[O-])ccc12,-21.7% (active),-37.1% (active),-52.8% (active),-77.9% (active),-77.1% (active),3.11% (active),-58.3% (active),-83.1% (active),70.7,-44.3% (active)

# Reference: PubChem BioAssay (NCI)
